Experimental data published in the supplement of paper PMC3334620.
In all, about 33,000 sequences were measured (“E-score (-0.5 to 0.5)”: median about -8e-05, highest 2% from about 0.23 on). The sample as a whole holds a higher share of the highest values than the screen did.

Molecular target: T1, Nrg2 (UniProt P38082)
T1 sequence: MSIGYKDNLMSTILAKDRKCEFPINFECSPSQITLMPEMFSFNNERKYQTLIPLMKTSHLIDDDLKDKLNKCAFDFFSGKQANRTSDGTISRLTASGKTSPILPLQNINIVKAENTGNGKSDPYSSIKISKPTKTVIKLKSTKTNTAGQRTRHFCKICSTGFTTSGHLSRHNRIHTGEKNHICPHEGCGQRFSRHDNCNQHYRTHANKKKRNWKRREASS
Test: PBM E-score (8-mer binding enrichment) (E-score (-0.5 to 0.5)); higher = stronger / more preferred TF binding
Conditions: protein concentration: 100 nM; construct: GST-full length
Procedure: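 Universal 'all 10-mer' protein binding microarrays (Agilent AMADID 015681) probed with GST-tagged S. cerevisiae TFs (full-length or DBD) made by in vitro transcription/translation (PURExpress), about 100-200 nM. Bound TF was detected with fluorescent anti-GST. Each ungapped 8-mer (which stands for itself and its reverse complement) is scored by the PBM enrichment score (E-score), a modified Wilcoxon-Mann-Whitney statistic from -0.5 to +0.5, computed with the Universal PBM Analysis Suite. Scale: above 0.35 generally sequence-specific binding.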

Sequence | PBM E-score
GTGCAGCA | -0.172
ATAAATAA | 0.237
AGGCGGGG | 0.0214
CATGGTCG | -0.0584
CCTTATCC | -0.23
AGGGACGG | -0.0133
CAGACGGC | -0.16
CGGCGCGA | 0.121
GCGCAGAC | 0.0533
ATCCCTCA | -0.0503
AAAGAACG | 0.0453
GGCGGGAA | -0.11
TGCCCACA | -0.0506
TATAAAAA | 0.164
CATGCAAG | 0.088
CATTAAAG | 0.119
AGAAAGTC | 0.037
GGACCCCC | -0.144
TAGCAACA | 0.135
GTTAGCGA | -0.131
AGGAACGG | 0.0417
ACTCATGA | 0.143
ATGAGAGC | 0.00785
ATGAAGTA | 0.0961
CTTTACTC | 0.144

Sequence | PBM E-score
CGGACGAA | 0.233
AAACTAGA | -0.0323
ACAAAAAC | 0.0302
AAATTGTC | 0.24
ATCAGTAA | 0.0691
AAGGGGTC | 0.239
GTAATTGA | 0.00642
CATCGCGC | 0.0459
AGAGCTGA | 0.00384
AATGCTGC | 0.0363
ATGTCCTC | 0.0325
CGCGCGTC | 0.262
GAGTACTC | 0.23
GGCCCCAA | -0.0979
ATACGCAA | 0.232
AGAACAAA | 0.208
CATGTTGA | 0.258
ATCGTGCA | 0.0864
AGAGGGTC | -0.0416
AGTATGAC | 0.0675
CGTCGCCC | -0.282
AACGTCAC | -0.00893
CATACTAA | 0.114
ATAGTAAC | 0.074
GTCCCAGA | -0.19

Sequence | PBM E-score
CACGATAC | -0.129
GCTGAAAA | 0.114
AGGGTACT | 0.255
AAGACTCA | -0.249
GAGTAGGC | -0.0622
CTGACTGA | -0.0542
CACATACA | -0.0126
TATCAACA | 0.0479
AAAGCTTG | 0.00751
GCGTGAGA | 0.297
ACGGGCGC | 0.0207
AGCCAAAC | 0.121
TAATCGAA | 0.176
GCCCTGCA | 0.044
CCGAACGC | 0.0363
ACGAACAA | 0.124
ACAATACC | 0.291
GGGCTTCA | -0.103
CGAAGTTC | 0.0952
AATACAAT | 0.106
AACCTGTC | -0.0794
ACGAAGCC | -0.0825
CGGGTCTC | -0.0571
CCTAACGA | -0.038
ATTCGGGC | -0.044

Sequence | PBM E-score
CGAATGAG | 0.0496
GAATAATA | 0.238
AACTCGGA | 0.13
AGATGGTA | 0.0502
CGCGAAAG | 0.122
CGAGACCC | 0.263
GTTTACGA | -0.00773
TATATAAA | 0.2
GAACAAAA | 0.195
TCGTTGAA | -0.0977
ACAAGAGA | 0.24
CTTCATAC | 0.112
AAGAGATT | 0.00595
ACAGGGTA | 0.349
ACTAGTAG | 0.0854
AATGGCAC | -0.0263
AGGGCCCC | 0.0359
GCCGCCAC | -0.231
CCTGCTGA | 0.171
AATTCGCC | 0.167
GGTCTACA | -0.0592
AGCAATAT | 0.0474
TAAATGGA | -0.0213
GAATATAA | 0.12
CATGGTCC | 0.0356

Sequence | PBM E-score
CCCCTTGC | -0.0115
TAACGTCA | 0.0193
AACCTTGC | -0.0724
CGGAGGCA | -0.134
CTAGGGTC | 0.188
TTGAACAA | -0.0525
AGATTCGA | 0.0269
ATAAGAAA | 0.101
TCGAAACA | 0.232
ATCCAGGA | -0.0938
AGTTCTAG | -0.0512
ATATTCAA | 0.244
AGCGGTTG | -0.028
CTATATAA | 0.0499
GGTCCAGA | 0.125
AGCGCGAC | 0.12
CAGCTGGA | 0.123
GCATAGTA | 0.23
AATGACGG | 0.125
CGCATTCA | 0.0356
AATGAAGA | 0.14
AGCAGGGG | -0.182
CAAACAAC | 0.14
TCCGTACA | 0.146
ATTTATCC | 0.247

Sequence | PBM E-score
GCATTGCC | -0.0164
ATATCGCG | 0.331
CATCATTC | 0.0606
GGGCCCAA | 0.244
TGCATGCA | 0.233
TTAGTAAA | 0.169
GTCCCTTA | 0.288
ATGGGTGC | -0.0107
AGAGCGAG | -0.0653
CTATATAG | 0.00641
ATATAAAA | 0.0793
CACGGATA | 0.235
AGCCAGGA | -0.0522
ATAATATG | 0.198
CCATATCA | 0.00491
AGGGACCG | 0.231
GATCTCCA | 0.0533
CCGCGCGG | 0.368
AACCGCAA | 0.185
AACCCCAA | 0.147
CAATAACA | 0.0577
CGGAGATA | 0.0572
GGTCTTGA | -0.0327
GGAAATGA | 0.25
AATGCGCG | 0.177

Sequence | PBM E-score
TTCGCGAA | 0.22
AGGGACCC | 0.337
CACCGCAA | 0.233
AGCTTGTA | -0.00311
GGTGGGAA | -0.0571
GCCTGACC | -0.0177
CGCCCCAA | 0.261
GTGGTCCA | 0.0422
AGCCTGCA | 0.0137
AACTACTA | 0.296
CCGCGCCG | -0.0754
ACCTGACC | -0.197
CAACTCGA | 0.0207
ATACTGTC | 0.256
ATACAGGG | 0.274
GTCACGGA | -0.00114
TCGCACGA | -0.00406
CGTAGATA | -0.0208
ACCAGTCG | -0.149
AGGGGATC | 0.0237
CCGCTAAA | 0.0162
TATGGGGA | 0.283
GGGCGCCC | 0.282
TCTCAACA | 0.0641
ATATTAAA | 0.29
